The results in this text go back to PubChem BioAssay AID493185 (National Center for Advancing Translational Sciences (NCATS), 2011).

Unmarked numbers belong to inactive results. Active and inactive are the calls of the source. The call rests on the fitted dose curve; in most records, active means well fitted activation curve with a large enough effect; inconclusive means small, poorly fitted or top-dose-only effect; inactive means no such curve, though single readings can be large or run the other way.
Potency means the concentration at half of the fitted maximal effect.

The test is described as follows: Counterscreen for Identifying a Potential Treatment of Ataxia-Telangiectasia: Hit Validation. On activation: 0% is about no effect. Particulars: cell-free AlphaLISA/AlphaScreen artifact counterscreen, PBS only, no cells; series mostly up to 76.9 µM; activation: at the top concentration. An excerpt: NIH Chemical Genomics Center [NCGC]
NIH Molecular Libraries Probe Centers Network [MLPCN]
Assay Submitter (PI): Wei Zheng and Yosef Shiloh
Ataxia-telangiectasia (A-T) is a devastating and progressive disease for which, there is no cure. Although A-T is a multisystem disease, it is stereotyped characterized by its neurological symptoms such as truncal ataxia, due to cerebellar cortical degeneration of the Purkinje and granule cells. Other symptoms of A-T are telangiectasias (dilated blood vessels), primary immunodeficiency, marked sensitivity to ionizing radiation (IR), chromosomal instability and predisposition to cancer.
The underlying genetic cause of A-T is null mutations in the ATM (A-T mutated) gene. ATM is a nuclear serine/threonine kinase that functions as a master regulator of the cellular responses to double strand breaks (DSBs) in the DNA. Upon activation by DSBs, ATM phosphorylates a plethora of downstream targets, including KAP-1 on […]. KAP-1 phosphorylation occurs shortly in response to DSBs and mediates global chromatin relaxation, which facilitates DSB repair. To screen for small molecules that will compensate for the loss of ATM in cells derived from A-T patients, we monitored KAP-1 phosphorylation as a readout for ATM-like activity using an AlphaLISA assay.
3. Library compounds, 23 nl, 76.7 - 0.61uM dilution series final concentration
4. Incubation, 60 min, 37C, 5% CO2, 95% humidity
6. Incubation, 30 min, 37C, 5% CO2, 95% humidity
7. Reagent, 1 ul, Premixed detection reagents and lysis buffer
8. Reagent, 1 ul, 0.6% Antifoam A
9. Incubation, 6 hr, 25C, 95% humidity
10. Readout, EnVision, EnVision plate reader. AlphaScreen 1536-well protocol
PBS was dispensed into medium-binding white solid-bottom tissue culture treated Kalypsys plates with a Multidrop dispenser. Detection reagent and lysis buffer was 3.75nM Rab-a-pKAP1 antibody bound to 75 ng/ul AlphaScreen SA donor bead, 3.75 nM Biot-M-a-KAP1 antibody bound to AlphaLISA protein A acceptor bead, 0.5x protease inhibitor cocktail and 0.25x PerkinElmer lysis buffer. EnVision protocol for 1536-well AlphaScreen read (30ms excitation, 100ms read), about 10 min/plate. This assay is similar to the primary screen but is without cells. It aims to identify artifacts of the assay platform and unspecific hits.
(Counterscreens check selectivity or assay interference.)
For the compound `CCN(CC)S(=O)(=O)c1cccc(N=Nc2c(O)n(CC)c(=S)n(CC)c2=O)c1`, the “activation” value is -12.3%.

Turning to `CN1CCCC(C(O)(c2ccccc2)c2ccccc2)C1` (stereo not given), the “activation” value is -26.9%.

On to `CC(=O)OC1CC[C@]2(C#N)[C@H]3CC[C@]4(C)[C@H](C5C=CC(=O)O5)CCC4(O)C3CCC2(O)C1` (stereo not given in full), for which the “activation” value was 4.51%.

On to `CC1(C)C[C@H]2C=C(C=O)[C@]3(C=O)C[C@]3(C)[C@H]2C1`, for which the “activation” value was -6.15%.

Consider `CCc1ccc(N2C(=O)NC(=O)/C(=C\C=C\c3ccco3)C2=O)cc1`, for which the “activation” value is -6.15%.

For the compound `Cc1ccc(-n2c(O)c(C=NCC3CCCO3)c(=O)[nH]c2=O)c(C)c1` (stereo not given), the “activation” value was 0%.

For the compound `Cc1nc2ccccc2c(=O)n1-c1ccc(F)cc1F`, the “activation” value was 2.46%.

In the case of `CCCCC(=O)N/N=C/c1c(O)n(CCC2=CCCCC2)c(=O)[nH]c1=O`, the “activation” value was -8.2%.

As for `CCN(CC)S(=O)(=O)c1ccc(C(=O)NC2CN3CCC2CC3)cc1` (stereo not given), the “activation” value is -5.26%.

Regarding `Cc1ccc(C)c(NP(=O)(Oc2ccccc2)Oc2ccccc2)c1`, the “activation” value was -6.77%.

Regarding `CCCCn1c(O)c(C(=O)/C=C/c2c[nH]c3ccccc23)c(=O)[nH]c1=O`, the “activation” value was -9.23%.

As for `Cc1cc(O)c2c(c1)C(=O)C13C(=C2O)C(=O)[C@H]2[C@@H](O)[C@@H]1[C@H]1[C@H](O)[C@@H]3C(=O)C3=C(O)c4c(O)cc(C)cc4C(=O)C312` (stereo not given in full), the Potency is 7.33 µM (active).

In the case of `Cc1cccc(N2C(=O)NC(=O)/C(=C\C=C\c3ccco3)C2=O)c1`, the “activation” value is -38.5%.

For `COC(=O)C1=C(c2ccc(OCc3ccccc3)cc2)C[C@@H]2CC[C@H]1N2C(=O)NCc1cccc(C(F)(F)F)c1`, the “activation” value was 17.7%.

As to `O=C(c1cccnc1)C1CCCN(Cc2nc(-c3cnccn3)no2)C1` (stereo not given), the “activation” value is -21.5%.

As for `O=C1Nc2ccccc2C1Cc1nc2ccccc2c(=O)n1-c1ccccc1` (stereo not given), the “activation” value is -12.3%.

On to `C/C=C/c1ccc2c(c1)OCO2`, for which the “activation” value is -4.92%.

With `CCN1C(=O)N(CC)C(=O)C2(Cc3ccccc3N3CCN(c4ccccc4)CC32)C1=O` (stereo not given), the “activation” value was -4.1%.

As for `CN1CCN(c2ccc([N+](=O)[O-])c3no[n+]([O-])c23)CC1`, the “activation” value is -7.38%.

On to `CC(C)c1ccc(-n2c(O)c(C=NC(CCS(C)=O)C(=O)O)c(=O)[nH]c2=S)cc1` (stereo not given), for which the “activation” value was -12.3%.
